In assay [1] the test system is Nanoluciferase (engineered Oplophorus gracilirostris luciferase). Kind of assay: Primary Nanoluciferase (NLuc) qHTS assay for identification of artifact compounds. (AID 1845222).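 Also: NLuc secreted into diluted conditioned medium of S16 cells; series mostly up to about 54 µM.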 The method in brief:
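Using secreted nanoluciferase in S16 culture medium (0.22 um filtered, 1:55 dilution), compounds were preincubated 15 min at RT. Signal was generated with Nano-Glo reagent (1:100) over 5 min.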

Assay [2] is described as follows: Primary redox qHTS assay for identification of artifact compounds. (AID 1845223). The method in brief:
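Redox-cycling detection via DTT (250 uM final) oxidation coupled to Amplex Red (25 uM)/HRP (250 mU/mL) in HBSS. 15 min preincubation plus 30 min after DTT, room temperature. Ex/Em 525/598 nm; 4-parameter Hill fit against DMSO and 10 uM DA3003.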

Molecules are shown by their SMILES. Results filed as inconclusive are left out. A call without a number means that no potency is given here. The source made the active and inactive calls. Calls follow the shape of the dose curve; as a rule, active = well fitted curve in the direction sought with a large enough effect; inconclusive = small, poorly fitted or top-dose-only effect, or another doubt; inactive = no such curve, though single readings can be large; an effect the other way counts as inactive or inconclusive.

Regarding `CCC(=O)N1CCc2cc(OC)c(O)cc2C1`, the Potency result in assay [1] and in assay [2] was “inactive” in each case.

Regarding `CC1(C)C[C@@H]2[C@H](C1)[C@@]1(C)C[C@]13C(O)OC[C@]3(O)[C@H]2O` (stereo partly specified), the Potency result in assay [1] and in assay [2] was “inactive” in each case.

Turning to `CC[C@H]1OC(=O)[C@H](C)[C@@H](O[C@H]2C[C@@](C)(OC)[C@@H](O)[C@H](C)O2)C(C)[C@@H](O[C@@H]2O[C@H](C)C[C@H](N(C)C)[C@H]2O)[C@](C)(O)C[C@@H](C)CN(C)[C@H](C)[C@@H](O)[C@]1(C)O` (stereo partly specified), the Potency entry in assay [1] and in assay [2] was “inactive” in each case.

With `C=C(C)[C@@H]1CC[C@]2(C)CC[C@]3(C)C(CCC4[C@@]5(C)CC[C@H](O)C(C)(C)C5CC[C@]43C)C12` (stereo partly specified), the Potency entry in assay [1] and in assay [2] was “inactive” throughout.

Consider `C[C@@H]1C[C@@H](O)[C@@]2(CO)C(CO)=CCC[C@@H]2[C@@]12C[C@@H](c1ccoc1)OC2=O`, for which the Potency entry in assay [1] and in assay [2] was “inactive” each time.

Turning to `CC(=O)O[C@@H]1[C@@H](O)[C@H](C)O[C@@H](O[C@H]2[C@@H]3C=CO[C@@H](O[C@@H]4O[C@H](CO)[C@@H](O)[C@H](O)[C@H]4OC(C)=O)[C@@H]3[C@@]3(CO)O[C@@H]23)[C@@H]1OC(=O)/C=C/c1ccc(O)cc1`, the Potency entry in assay [1] and in assay [2] was “inactive” in each case.

As for `C/C(=C\CCC(C)(C)O)CCO[C@@H]1O[C@H](CO[C@@H]2O[C@@H](C)[C@H](O)[C@@H](O)[C@H]2O)[C@@H](O)[C@H](O)[C@H]1O`, the Potency result in assay [1] and in assay [2] was “inactive” each time.

Regarding `C=C[C@@]1(C)CCC2=C([C@H]1OC(C)=O)[C@H](OC(C)=O)CC1[C@](C)(C(=O)OC)CC[C@H](OC(C)=O)[C@]21C` (stereo partly specified), the Potency result in assay [1] and in assay [2] was “inactive” throughout.

Source of the values: PubChem BioAssay (NCATS).
